Some test systems named below: LRRK2; LTK; LYN; MAK; MAP3K15; MAP3K1; MAP3K2; MAP3K3; MAP3K4; MAP4K2; MAP4K3; MAP4K4; MAP4K5; MAPKAPK2; MAPKAPK5; MARK1; MARK2.
Common to all, as to conditions: concentration: 1 μM, replicates: in singlicate; n = 1
For another assay, the system named is T1, LKB1.
T1 construct: gene STK11

In the next assay the test system is T2, LOK.
T2 construct: gene STK10

A further assay relates to T3, LZK.
T3 construct: gene MAP3K13

We go through eleven compounds from publication PMC5540273 (PLoS ONE, 2017).
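Note: KINOMEscan kinase panel screen.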

With `CS(=O)(=O)CCNCc1nc(-c2ccc3ncnc(Nc4ccc(OCc5cccc(F)c5)c(Cl)c4)c3c2)cs1.Cl` [GW583340], the “%Inh” value was 17% with LKB1; 20% in the assay on LOK; 0% with LRRK2; 0% in the assay with LTK; 0% in the assay with LYN; 0% with LZK. For the same compound, the “%Inh” value in the assay on MAK was found to be 23%; in the assay on MAP3K15 it was 0%; in the assay on MAP3K1, 0%; in the assay with MAP3K2, 0%; with MAP3K3 it was 0%; with MAP3K4, 4%. The “%Inh” value with MAP4K2 is reported as 0%; in the assay with MAP4K3, 0%; with MAP4K4, 0%; in the assay with MAP4K5, 0%; in the assay on MAPKAPK2, 4%; in the assay with MAPKAPK5 it was 0%. Moreover, the “%Inh” value with MARK1 and in the assay on MARK2 was 0% throughout.

In the case of `Fc1cccc(COc2ccc(Nc3ncnc4cc[nH]c34)cc2Cl)c1`, the “%Inh” value is 0% in the assay on LKB1; 29% in the assay with LOK; 9% in the assay with LRRK2; 18% with LTK; 0% in the assay on LYN; 20% in the assay on LZK. Also, the “%Inh” value in the assay on MAK came out at 9%; in the assay with MAP3K15 it was 50%; in the assay with MAP3K1, 21%; in the assay on MAP3K2 it was 11%; in the assay on MAP3K3, 0%; with MAP3K4, 4%. For the same compound, the “%Inh” value with MAP4K2 is given as 0%; with MAP4K3 it was 0%; in the assay with MAP4K4, 21%; in the assay on MAP4K5, 7%; in the assay with MAPKAPK2, 4%; in the assay with MAPKAPK5 it was 26%. The “%Inh” value in the assay on MARK1 is 0%; in the assay on MARK2, 36%.

With `Fc1ccc(-c2ncn(CCCNCc3ccccc3)c2-c2ccncc2)cc1`, the “%Inh” value is given as 27% in the assay on LKB1; 19% with LOK; 0% in the assay with LRRK2; 0% with LTK; 22% with LYN; 12% with LZK. The “%Inh” value in the assay on MAK was found to be 5%; with MAP3K15, 10%; with MAP3K1 it was 15%; with MAP3K2, 0%; in the assay with MAP3K3 it was 16%; with MAP3K4, 7%. For the same compound, the “%Inh” value in the assay on MAP4K2 turned out to be 14%; with MAP4K3 it was 0%; in the assay with MAP4K4, 0%; in the assay with MAP4K5, 12%; in the assay with MAPKAPK2, 10%; in the assay on MAPKAPK5 it was 19%. Further, the “%Inh” value in the assay on MARK1 and with MARK2 was 0% each time.

For `CC(C)(C)OC(=O)NC1CCCN(c2cc(-c3ccc4c(N)n[nH]c4c3)nc(N)n2)C1` (stereo not shown) [GSK2286096], the “%Inh” value in the assay on LKB1, in the assay on LOK, in the assay on LRRK2, in the assay on LTK, with LYN and in the assay on LZK was 0% each time. Moreover, the “%Inh” value in the assay on MAK was found to be 17%; in the assay on MAP3K15, 0%; in the assay with MAP3K1, 10%; in the assay with MAP3K2 it was 0%; with MAP3K3 it was 0%; in the assay with MAP3K4, 17%. For the same compound, the “%Inh” value in the assay on MAP4K2 is reported as 0%; in the assay on MAP4K3 it was 3%; with MAP4K4, 0%; with MAP4K5 it was 0%; with MAPKAPK2, 0%; with MAPKAPK5, 0%. Also, the “%Inh” value in the assay with MARK1 and in the assay with MARK2 was 0% throughout.

As for `Cn1ccc2ncnc(Oc3ccc(NC(=O)Nc4cccnc4)c(Cl)c3)c21`, the “%Inh” value with LKB1 came to 11%; with LOK it was 35%; in the assay with LRRK2, 0%; in the assay with LTK it was 6%; in the assay on LYN, 5%; with LZK, 0%. Moreover, the “%Inh” value with MAK is 0%; in the assay on MAP3K15, 0%; with MAP3K1, 0%; in the assay on MAP3K2, 0%; with MAP3K3, 0%; in the assay on MAP3K4 it was 2%. The “%Inh” value with MAP4K2, in the assay on MAP4K3, in the assay on MAP4K4, with MAP4K5, with MAPKAPK2 and in the assay with MAPKAPK5 was 0% each time. The “%Inh” value in the assay with MARK1 and with MARK2 was 0% in each case.

With `Cl.Cl.c1ccc(-c2cc3ccncc3cc2OC2CCNCC2)cc1` [GSK1122999], the “%Inh” value is reported as 3% with LKB1; 0% in the assay on LOK; 0% in the assay on LRRK2; 24% in the assay on LTK; 38% with LYN; 0% with LZK. The “%Inh” value stood at 28% in the assay on MAK; 0% in the assay with MAP3K15; 19% in the assay on MAP3K1; 13% with MAP3K2; 0% in the assay on MAP3K3; 18% with MAP3K4. Also, the “%Inh” value with MAP4K2 was 0%; in the assay with MAP4K3, 0%; in the assay on MAP4K4, 10%; in the assay on MAP4K5 it was 0%; in the assay with MAPKAPK2 it was 25%; with MAPKAPK5 it was 0%. Besides, the “%Inh” value in the assay on MARK1 and in the assay on MARK2 was 0% throughout.

In the case of `CNc1nccc(-c2c(-c3ccc(F)cc3)ncn2C2CCN(C)CC2)n1` [SB-222903], the “%Inh” value with LKB1 is given as 0%; in the assay on LOK it was 3%; with LRRK2, 0%; in the assay with LTK, 0%; in the assay with LYN, 0%; in the assay on LZK it was 0%. For the same compound, the “%Inh” value in the assay on MAK, with MAP3K15, in the assay with MAP3K1, in the assay on MAP3K2, in the assay with MAP3K3 and in the assay on MAP3K4 was 0% throughout. The “%Inh” value in the assay on MAP4K2, with MAP4K3, with MAP4K4, in the assay on MAP4K5, with MAPKAPK2 and in the assay on MAPKAPK5 was 0% throughout. Besides, the “%Inh” value in the assay with MARK1 and in the assay with MARK2 was 0% in each case.

Consider `CN1CCC(n2cnc(-c3ccc(F)cc3)c2-c2ccnc(NC3CCNCC3)n2)CC1` [SB-229482], for which the “%Inh” value in the assay with LKB1 was 27%; in the assay with LOK, 0%; with LRRK2, 0%; in the assay with LTK, 0%; in the assay with LYN, 15%; with LZK it was 0%. The “%Inh” value in the assay on MAK is 29%; with MAP3K15, 0%; in the assay with MAP3K1, 4%; in the assay on MAP3K2, 0%; in the assay on MAP3K3, 0%; with MAP3K4 it was 1%. Also, the “%Inh” value came to 12% in the assay on MAP4K2; 0% in the assay with MAP4K3; 0% in the assay with MAP4K4; 0% in the assay with MAP4K5; 8% with MAPKAPK2; 6% in the assay with MAPKAPK5. In addition, the figures for the “%Inh” value in the assay on MARK1 and with MARK2 were 8% and 13%, respectively.

On to `Fc1cccc(COc2ccc(Nc3ncnc4nn5ccccc5c34)cc2Cl)c1` [GW689066], for which the “%Inh” value in the assay with LKB1 stood at 14%; in the assay on LOK it was 0%; in the assay on LRRK2 it was 31%; in the assay on LTK it was 0%; in the assay on LYN, 0%; with LZK it was 16%. The “%Inh” value in the assay with MAK worked out at 0%; in the assay with MAP3K15 it was 0%; with MAP3K1 it was 0%; in the assay on MAP3K2, 8%; in the assay with MAP3K3, 0%; in the assay with MAP3K4 it was 0%. The “%Inh” value is given as 0% in the assay on MAP4K2; 0% in the assay on MAP4K3; 0% in the assay with MAP4K4; 0% with MAP4K5; 4% in the assay on MAPKAPK2; 0% in the assay on MAPKAPK5. Further, the “%Inh” value in the assay on MARK1 and in the assay on MARK2 was 0% each time.

For the compound `CSc1nn2c(=O)cc(N3CCOCC3)nc2n1Cc1cccc(Cl)c1Cl` [GSK2347225], the “%Inh” value was found to be 0% in the assay on LKB1; 0% in the assay on LOK; 0% with LRRK2; 4% with LTK; 10% with LYN; 0% in the assay on LZK. In addition, the “%Inh” value worked out at 24% with MAK; 0% in the assay on MAP3K15; 6% in the assay on MAP3K1; 1% with MAP3K2; 0% with MAP3K3; 31% in the assay on MAP3K4. Further, the “%Inh” value is on record as 0% in the assay with MAP4K2; 42% in the assay with MAP4K3; 22% with MAP4K4; 12% in the assay with MAP4K5; 22% in the assay with MAPKAPK2; 0% with MAPKAPK5. In addition, the “%Inh” value in the assay with MARK1 and with MARK2 was 0% throughout.

For `C[C@H]1CC[C@@H](C(=O)Nc2ccccc2)CN1c1cc(-c2ccc3c(N)n[nH]c3c2)nc(N)n1` [GSK2283293], the “%Inh” value in the assay with LKB1 was found to be 15%; with LOK, 0%; in the assay with LRRK2 it was 0%; in the assay on LTK, 0%; in the assay with LYN, 0%; with LZK it was 0%. Further, the “%Inh” value with MAK was 12%; with MAP3K15, 0%; in the assay with MAP3K1, 0%; in the assay on MAP3K2 it was 0%; in the assay on MAP3K3 it was 34%; with MAP3K4, 5%. Moreover, the “%Inh” value in the assay on MAP4K2 is reported as 0%; in the assay on MAP4K3 it was 0%; in the assay on MAP4K4 it was 7%; with MAP4K5, 0%; with MAPKAPK2, 22%; in the assay with MAPKAPK5, 0%. In addition, the “%Inh” value with MARK1 and with MARK2 was 0% each time.
